For 38 molecules, growth results are on record in PubChem BioAssay (NCI).

Compounds without any hit were thinned out: in the full panel of roughly 83,000, 20% have a hit.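 Assay: single dose, 48 h. Readout: percent growth (0 = no net growth; negative = cell death). Active: <10.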 Values without a mark were called inactive. The source made the active and inactive calls.

In one assay the test system is U251 CNS. The assay can be described thus: NCI-60 one-dose screen, 48 h (100 = growth as untreated, 0 = no growth, -100 = all killed). As to conditions: 10 µM unless noted.
On to `C=C1C(=O)O[C@H]2[C@H]1CC/C(COC(=O)NCc1c[nH]c3ccc(F)cc13)=C\CC[C@@]1(C)O[C@@H]21`, for which the growth was 18.7%.

Turning to `Cc1cc2nc3c4cccc(O)c4n(CCN(C)C)c3nc2cc1C`, the growth was 35.5%.

For `O=C(Cc1ccccc1)NNc1nc(Cl)nc(N2CCN(C(c3ccccc3)c3ccccc3)CC2)n1`, the growth is 99.9%.

The subject of a further assay is PC-3 prostate. The description is as above. As to conditions: 10 µM unless noted.
For `O=C1OC(Cc2ccccc2)C1c1ccccc1` (stereo unspecified), the growth is 106%.

Take `O=C1Nc2cc(-c3ccc(NC(=O)c4ccccc4)cc3)ccc2/C1=C/c1ccc[nH]1`: the growth was 101%.

Take `O=C(N/N=C/c1cc2ccccc2n2nnnc12)Nc1ccccc1`: the growth was 101%.

Regarding `O=C1c2ccc3c4c(ccc(c24)C(=O)N1CCCNCc1ccccc1)C(=O)N(CCCNCc1ccccc1)C3=O`, the growth was -65.4% (active).

In the case of `C=C1C(=O)O[C@H]2[C@H]1CC/C(COC(=O)NCCc1c[nH]c3ccc(OC)cc13)=C\CC[C@@]1(C)O[C@@H]21`, the growth was 54.7%.

Regarding `CCOc1ccc(Nc2nc(-c3ccc4c(c3)NC(=O)CO4)cs2)cc1`, the growth was 24.6%.

Take `COc1ccc(C(=O)c2cc(C)c(OC)c(C)c2)c(OC)c1OC(=O)C(Cl)Cl`: the growth is 19.1%.

For `CN(C)c1ccc(Nc2c3ccccc3nc3cc(NC(=O)CCN4CCCC4)ccc23)cc1`, the growth was -25.4% (active).

For `Cc1nc(N)nc(N[C@@H](C)c2nc3cccc(NCc4ccc(C(=O)NO)cc4)c3c(=O)n2-c2ccccc2)n1`, the growth is 88%.

For the molecule `COc1ccc(C/C(=C(\C)c2ccc(OCCN3CCCC3)cc2)c2ccc(OCCN3CCCC3)cc2)cc1`, the growth is 50.9%.

As for `NC(=NCCCOc1ccc(F)cc1)Nc1ccc(Cl)cc1`, the growth was 50.2%.

For the molecule `CCCOC(=O)N[C@H]1CCc2c(Cl)c(OC)c(OC)c(OC)c2-c2ccc(SC)c(=O)cc21`, the growth is 24%.

As to `N#Cc1c(NC(=O)NCc2ccccc2)sc2c1CCCC2`, the growth is 26.9%.

On to `NCCCCCCNc1cc(-c2cccc(OC(F)(F)F)c2)nc2ccc(N3CCCC3)cc12`, for which the growth is -5.66% (active).

Consider `C[C@H]1[C@H](C)CC[C@]2(C(=O)NCC#CCN3CCN(C)CC3)CC[C@]3(C)C(=CC[C@@H]4[C@@]5(C)Cc6c([nH]c7ccccc67)C(C)(C)[C@@H]5CC[C@]43C)[C@H]12`, for which the growth was 69.8%.

Regarding `N#Cc1c(NCc2ccccc2I)sc2c1CCCCC2`, the growth is 98.8%.

On to `CN1C(=O)NC(c2ccc3c(c2)OCO3)C=C1c1ccccc1` (stereo unspecified), for which the growth is 102%.

In the case of `COc1cc(/C=C\C(=O)O)ccc1OCc1ccccc1`, the growth is 92.8%.

`CCN(CC)c1ccc(/C=N/NC(=O)CSc2nc3ccccc3c(=O)n2Cc2ccc(S(N)(=O)=O)cc2)c(O)c1`: the growth was 48.8%.

On to `Cc1ccc(S(=O)(=O)NNC(=O)/C(=C\c2ccc(Cl)cc2)c2nc3ccccc3s2)cc1`, for which the growth is 90.5%.

With `CCOC(=O)[C@@H]1CCCN(S(=O)(=O)c2ccc(S(=O)(=O)N(CC)CC)c(F)c2)C1`, the growth is 84%.

With `Cc1ccc(CNc2c3ccccc3nc3cc(NC(=O)CCN4CCCC4)ccc23)cc1`, the growth was -0.231% (active).

As for `COc1ccc(CC(C)=C(c2ccc(OCCN3CCCCCC3)cc2)c2ccc(OCCN3CCCCCC3)cc2)cc1`, the growth was -87.2% (active).

Take `CCCCNC(=O)Oc1ccc(/C(=C(\C)c2ccccc2)c2ccc(OCCN3CCCCC3)cc2)cc1`: the growth is 55.3%.

In the case of `Cn1c2ccccc2c2c3c(c4c5ccccc5n(C)c4c21)C(=O)OC3`, the growth is 90.6%.

Turning to `CNC(=O)c1cc(Cn2nc(C)c(NC(=O)Nc3ccc(Cl)c(C(F)(F)F)c3)c2C)ccn1`, the growth is 79.4%.

As for `O=C(Nc1ccc(NC(=O)c2cc(=O)[nH]c3ccccc23)cc1)Nc1cccc(Cl)c1`, the growth is 76.5%.

Take `COc1ccc(C(=O)CSc2nc(-c3cc(OC)ccc3OC)cc(-c3ccc(Cl)cc3)c2C#N)cc1`: the growth is 56.8%.

Regarding `Cc1cc(C)c(S(=O)(=O)Oc2ccccc2[N+](=O)[O-])c(C)c1`, the growth is 20.7%.

As for `O=C(CCN1CCCC1)Nc1ccc2c(NCc3ccccc3)c3ccccc3nc2c1`, the growth is -4.59% (active).

For `CCN(CC)c1ccc(/C=N/NC(=O)CSc2nc3ccccc3c(=O)n2CCc2ccc(S(N)(=O)=O)cc2)c(O)c1`, the growth is 45%.

With `O=C(CSc1nc2sc3c(c2c(=O)n1-c1ccc(Cl)cc1)CCCC3)Nc1nc(-c2cccc(Br)c2)cs1`, the growth is 57.5%.

Regarding `COc1ccc(C(C)=O)c(OC)c1`, the growth is 91.1%.

`COc1cccc(-c2nc3occn3c2-c2ccnc(NCCCNS(=O)(=O)c3ccc(C(F)(F)F)cc3)n2)c1`: the growth was 75.9%.

Regarding `C=C1C(=O)O[C@H]2[C@H]1CC/C(C(=O)NCCCCCNC(=O)/C1=C/CC[C@@]3(C)O[C@H]3[C@H]3OC(=O)C(=C)[C@@H]3CC1)=C\CC[C@@]1(C)O[C@@H]21`, the growth is 91.6%.

As for `C=C1C(=O)O[C@H]2[C@H]1CC/C(COC(=O)NCc1c[nH]c3ccc(F)cc13)=C\CC[C@@]1(C)O[C@@H]21`, the growth is 32%.

With `Cc1cc2nc3c4cccc(O)c4n(CCN(C)C)c3nc2cc1C`, the growth was 35.6%.

Consider `O=C(Cc1ccccc1)NNc1nc(Cl)nc(N2CCN(C(c3ccccc3)c3ccccc3)CC2)n1`, for which the growth was 81.5%.
